The values that follow come from the antibiotic and cytotoxicity screens of Wong et al. (2023).

Out of some 39,000 compounds screened, about 3,300 (8.5%) were called active. The list comes from a sample in which actives are over-represented; it also holds similar structures and randomly drawn compounds.

This assay relates to HepG2. Nature of the assay: cytotoxicity call (relative viability < 0.9). The conditions noted are these: 10 µM.
For the molecule `COc1ccc(Cc2nccc3cc(OC)c(OC)cc23)cc1OC.Cl`, the cytotoxicity call is “active”.

For the molecule `Cc1nccc2c1[nH]c1ccccc12` [listing 2 of 2 here], the cytotoxicity call was “inactive”.

For `CC1=C2CCC3C4CCC(=O)C4(C)CCC3C2(C)CCC1=O` (stereo not drawn), the cytotoxicity call was “inactive”.

For `Cc1nccc2c1[nH]c1ccccc12` [listing 1 of 2 here], the cytotoxicity call was “active”.

In the case of `CCCCCCCCCCCCCCCC[n+]1ccccc1.[Cl-]`, the cytotoxicity call was “active”.

As to `COC(=O)C[C@@H](CN)c1ccc(Cl)cc1`, the cytotoxicity call was “inactive”.

Take `O=C(O)CCl`: the cytotoxicity call is “inactive”.

For the molecule `CC(N)C(O)c1ccccc1.Cl` (stereo not drawn), the cytotoxicity call is “inactive”.

`C=C(C)[C@H]1CN[C@H](C(=O)O)[C@@H]1CC(=O)O`: the cytotoxicity call is “inactive”.

Turning to `O=C1C[C@H](c2ccccc2)[C@@H]2CNCCN12`, the cytotoxicity call is “inactive”.

As for `OC[C@@H](O)Cc1ccc2c(c1)OCO2`, the cytotoxicity call was “inactive”.

Regarding `CCN(CC)C(=O)C1=NO[C@]2(CCNC2)C1`, the cytotoxicity call is “inactive”.

On to `O=C1[O][SbH]23[O]C(=O)[C@H]([O]2)[C@H]2[O][SbH]4([O]C(=O)[C@H]([O]4)[C@H]1[O]3)[O]C2=O`, for which the cytotoxicity call was “active”.

As for `CNc1ccccc1C(=O)O`, the cytotoxicity call is “inactive”.

As to `O=C1CC[C@]2(CCCN(Cc3cnc[nH]3)C2)N1`, the cytotoxicity call is “inactive”.

As for `O=C([C@H]1CCCO1)N1CCCN2CCC[C@H]2C1`, the cytotoxicity call was “inactive”.

Take `CO/C1=C\C(C)=C\[C@@H](C)[C@@H](O)[C@@H](C)C/C(C)=C/C=C/[C@H](OC)[C@@H]([C@@H](C)[C@@H](O)[C@H](C)C(=O)/C=C/[C@H](C)[C@H](O)C(C)C)OC1=O`: the cytotoxicity call was “inactive”.

For `c1ccc(N2CCNCC2)nc1`, the cytotoxicity call is “inactive”.

As to `CC12CCC3C(CCC4CC(O)CCC43C)C1CCC2O` (stereo not drawn), the cytotoxicity call is “inactive”.

For the molecule `N[C@@]1(C(=O)O)CC[C@@H](C(=O)O)C1.N[C@]1(C(=O)O)CC[C@H](C(=O)O)C1`, the cytotoxicity call is “inactive”.

With `CN1C(=O)[C@@]23C[C@]4([C@@]56C[C@]78SS[C@](CO)(C(=O)N7[C@@H]5Nc5ccccc56)N(C)C8=O)c5ccccc5N[C@H]4N2C(=O)[C@@]1(CO)SS3`, the cytotoxicity call is “active”.

Take `C[N+](C)(C)CC(=O)[O-].Cl`: the cytotoxicity call is “inactive”.

`C[C@@H]1CN([C@@H](C)CO)C(=O)CCCn2nncc2CO[C@H]1CN(C)C(=O)Oc1ccc2ccccc2c1`: the cytotoxicity call was “inactive”.

With `COCCCNC(=O)[C@@]1(Cc2ccccc2CN=[N+]=[N-])N=C(c2ccc(OCCCO)cc2)O[C@H]1c1ccccc1N=[N+]=[N-]`, the cytotoxicity call is “inactive”.

In the case of `COCCCNC(=O)C1[C@@H]2CC[C@H]1CNC2` (stereo partly drawn), the cytotoxicity call was “inactive”.

Turning to `CN(C)C(=O)[C@H]1CCC2(CCNCC2)CO1`, the cytotoxicity call is “inactive”.

With `CN1[C@@H]2C[C@@H](O)C[C@H]1[C@@H]1O[C@@H]12`, the cytotoxicity call was “inactive”.

`NC(Cc1ccccc1)Cc1ccccc1`: the cytotoxicity call is “inactive”.

On to `CCCCC(=O)N1C[C@@H]2CCNC[C@@H]21`, for which the cytotoxicity call was “inactive”.

As for `C[C@@H]1CN([C@@H](C)CO)C(=O)CCCn2nncc2CO[C@@H]1CN(C)C(=O)Oc1cccc2ccccc12`, the cytotoxicity call is “inactive”.

`C[C@H]1CN([C@@H](C)CO)C(=O)c2c(c3ccccc3n2C)-c2ccccc2CO[C@@H]1CN(C)C(=O)Oc1ccccc1`: the cytotoxicity call was “inactive”.

With `COC(=O)C1CC(OC(C)=O)C(=O)C2C1(C)CCC1C(=O)OC(c3ccoc3)CC12C` (stereo not drawn), the cytotoxicity call is “inactive”.

Turning to `C[N+](C)(C)CCCCCCCCCC[N+](C)(C)C.[Br-].[Br-]`, the cytotoxicity call is “inactive”.

Consider `C=CCC1(O)CCC2C3CCC4=CC(=O)CCC4=C3C=CC21C` (stereo not drawn), for which the cytotoxicity call is “inactive”.

Consider `C[C@H](CO)N1C[C@H](C)[C@H](CN(C)C(=O)Oc2cccc3ccccc23)OCc2cnnn2CCCC1=O`, for which the cytotoxicity call was “inactive”.

Regarding `CC(=O)c1c(O)c(C)c(O)c(Cc2c(O)c3c(c(C(=O)/C=C/c4ccccc4)c2O)OC(C)(C)C=C3)c1O`, the cytotoxicity call is “inactive”.

As for `CNc1ccc(C(=O)C[C@@H](O)CC[C@@H](C)[C@H]2OC(=O)C[C@@H](O)CC(=O)C[C@@H](O)C[C@@H](O)C[C@@H](O)C[C@@H](O)C[C@@]3(O)C[C@@H](O)[C@H](C(=O)OC)[C@@H](C[C@@H](O[C@@H]4O[C@H](C)[C@@H](O)[C@H](N)[C@@H]4O)\C=C/C=C\C=C/C=C\C=C/C=C\C=C/[C@@H]2C)O3)cc1`, the cytotoxicity call was “inactive”.

`COC(N)=O`: the cytotoxicity call was “inactive”.

On to `Cc1cc2ccccc2n1CCN`, for which the cytotoxicity call is “inactive”.

`C[C@@H](N)Cc1ccc(O)cc1`: the cytotoxicity call is “inactive”.

Turning to `COc1cccc(C2(O)CCCCC2CN(C)C)c1.Cl` (stereo not drawn), the cytotoxicity call is “inactive”.

Take `c1ccc2sc(C3(N4CCCCC4)CCCCC3)cc2c1`: the cytotoxicity call was “inactive”.

For the molecule `Cc1ccc2nc(CCN)[nH]c2c1`, the cytotoxicity call is “inactive”.

In the case of `COCCN1[C@@H]2CC[C@H]1CN(c1ncccn1)C2`, the cytotoxicity call was “inactive”.

Take `C[N+](C)(C)C[C@H]1CCC[C@@H]1O`: the cytotoxicity call is “inactive”.

On to `C=C1[C@@H](C)[C@H]2[C@H](Cc3ccccc3)NC(=O)[C@]23[C@H](OC(C)=O)/C=C/[C@](C)(O)C(=O)[C@@H](C)C/C=C/[C@H]3[C@@H]1O`, for which the cytotoxicity call was “active”.

On to `O=C(OC1CC2CCC(C1)[N+]21CCCC1)C(O)(c1ccccc1)c1ccccc1.[Cl-]` (stereo not drawn), for which the cytotoxicity call was “inactive”.

As to `Cc1cc[n+](C)cc1`, the cytotoxicity call is “inactive”.

For the molecule `C[C@H](N)[C@H](O)c1ccc(O)c(O)c1`, the cytotoxicity call is “inactive”.

With `CC[C@@H](C)NC=C1C(=O)NC(=O)NC1=O`, the cytotoxicity call was “inactive”.

Turning to `C[C@@H]1CN([C@H](C)CO)C(=O)c2c(c3ccccc3n2C)-c2ccccc2CO[C@H]1CN(C)C(=O)Oc1ccccc1`, the cytotoxicity call is “inactive”.

On to `Cc1c(N)nc([C@H](CC(N)=O)NC[C@@H](N)C(N)=O)nc1C(=O)N[C@H](C(=O)N[C@@H](C)[C@H](O)[C@@H](C)C(=O)N[C@@H](C(=O)NCCc1nc(-c2nc(C(=O)NCCC[S+](C)C)cs2)cs1)[C@@H](C)O)[C@@H](O[C@H]1O[C@H](CO)[C@H](O)[C@@H](O)[C@H]1O[C@H]1O[C@H](CO)[C@@H](O)[C@H](OC(N)=O)[C@@H]1O)c1cnc[nH]1`, for which the cytotoxicity call is “inactive”.

In the case of `CCn1cc2nc(N3CCNCC3)[nH]cc-2c1=O`, the cytotoxicity call is “inactive”.

`NC(=O)[C@H]1CNC(=O)C1`: the cytotoxicity call is “inactive”.

Take `COCCCNC(=O)[C@@]1(Cc2ccccc2CN=[N+]=[N-])N=C(c2ccc(OCCCO)cc2)O[C@H]1c1ccccc1CN=[N+]=[N-]`: the cytotoxicity call is “active”.

For `OCc1ccco1`, the cytotoxicity call is “inactive”.

With `Cc1ccc2cc3c(ccc4ccccc43)c3c2c1CC3`, the cytotoxicity call is “active”.

As to `O=C1COC2(CNC2)CN1`, the cytotoxicity call was “inactive”.

Take `CN1C[C@@H]2C[C@H](C(=O)Nc3cccnc3)[C@@H](C1)O2`: the cytotoxicity call was “inactive”.

On to `CCNC(=O)[C@H]1O[C@@H](n2cnc3c(N)ncnc32)[C@H](O)[C@@H]1O`, for which the cytotoxicity call was “inactive”.

As to `O=[N+]([O-])c1ccc2c3c(cccc13)CC2`, the cytotoxicity call was “inactive”.

Turning to `Cc1ccc(OC(=O)N(C)C[C@@H]2OCc3ccccc3-c3c(n(C)c4ccccc34)C(=O)N([C@@H](C)CO)C[C@H]2C)cc1`, the cytotoxicity call was “inactive”.

Turning to `C[C@]12C(=O)OC(=O)[C@]1(C)[C@H]1CC[C@H]2O1`, the cytotoxicity call is “active”.

For the molecule `O.O=P1(N(CCCl)CCCl)NCCCO1` (stereo not drawn), the cytotoxicity call is “inactive”.

For `Cc1nc[nH]c1CCN`, the cytotoxicity call was “inactive”.

As for `O=C1CNC[C@@H]2c3cccc(F)c3CCN12`, the cytotoxicity call is “inactive”.

As to `C[C@H]1CN([C@@H](C)CO)C(=O)CCCn2cc(nn2)CO[C@@H]1CN(C)C(=O)Oc1cccc2ccccc12`, the cytotoxicity call is “inactive”.

Take `Cc1nccc2c1[nH]c1cc(O)ccc12` [listing 2 of 2 here]: the cytotoxicity call was “inactive”.

With `O=C(O)[C@H]1C[C@H]2CCCCN2C1`, the cytotoxicity call was “inactive”.

As to `CC1OC(OC2CCC3(C=O)C4CCC5(C)C(C6=CC(=O)OC6)CCC5(O)C4CCC3(O)C2)C(O)C(O)C1O` (stereo not drawn), the cytotoxicity call is “active”.

Regarding `CN1C[C@@H](C(=O)O)CN2CCN(C(=O)c3ccncc3F)C[C@@H]2C1`, the cytotoxicity call was “inactive”.

In the case of `C[N+]1(C)C2CCC1CC(OC(=O)C(CO)c1ccccc1)C2.O=[N+]([O-])[O-]` (stereo not drawn), the cytotoxicity call is “inactive”.

Consider `C1CCNCC1`, for which the cytotoxicity call was “inactive”.

Consider `COc1ccc2c(c1OC)C(=O)OC2C1c2cc3c(cc2CCN1C)OCO3` (stereo not drawn), for which the cytotoxicity call is “inactive”.

Turning to `CC1=C2C3OC(=O)C(C)C3CCC2(C)C=CC1=O` (stereo not drawn), the cytotoxicity call is “inactive”.

Regarding `CCCCCCCCCc1ccc(O)cc1`, the cytotoxicity call was “active”.

As for `NC(=O)c1ccc(N)nc1`, the cytotoxicity call was “active”.

For `C=C(CCCCCCCCCCCCCCCC)OOC[C@@H](COP(=O)(ON)O[C@@H]1[C@H](O)[C@H](O)[C@@H](OP(=O)(O)ON)[C@H](OP(=O)(O)ON)[C@H]1O)OOC(=C)CC/C=C/C/C=C/C/C=C/C/C=C/CCCCC` (stereo partly drawn), the cytotoxicity call is “active”.

For the molecule `CCn1nc(-c2cccnc2)nc2c(=O)n(C)c(=O)nc1-2`, the cytotoxicity call was “active”.

With `NC[C@@H]1CCCN2CCCC[C@H]12`, the cytotoxicity call was “inactive”.

In the case of `S=C=NCc1ccccc1`, the cytotoxicity call is “active”.

As to `COc1ccc(C[C@@H](N)c2ccc(C)cn2)cc1OC`, the cytotoxicity call is “inactive”.

Consider `CN(C)C(=O)[C@@]1(Cc2ccccc2N=[N+]=[N-])N=C(c2ccc(OCCCO)cc2)O[C@H]1c1ccccc1N=[N+]=[N-]`, for which the cytotoxicity call was “inactive”.

`Cc1cccc([C@H](CN)N(C)C)c1`: the cytotoxicity call was “inactive”.

In the case of `C/C=C(/C)C(=O)O[C@H]1CC[C@@]2(C)[C@@H]3CC[C@H]4[C@]5(O)C[C@H](O)[C@@]6(O)[C@@H](CN7C[C@@H](C)CC[C@H]7[C@@]6(C)O)[C@]5(O)C[C@@]42O[C@@]13O`, the cytotoxicity call is “inactive”.

As for `CCN1CCN(c2nc(=O)cc(C)[nH]2)CC1`, the cytotoxicity call was “inactive”.

On to `CC1CCC2(NC1)OC1CC3C4CC=C5CC(O)CCC5(C)C4CCC3(C)C1C2C` (stereo not drawn), for which the cytotoxicity call is “inactive”.

Take `Oc1ccc(Cl)cc1Cc1cc(Cl)ccc1O`: the cytotoxicity call was “active”.

For `Cc1nc(-c2ccc(-c3ccc(C(=O)N4CCc5cc6c(cc54)C4(CCN(C)CC4)CO6)cc3)c(C)c2)no1`, the cytotoxicity call was “active”.

Regarding `NCCc1cc(O)c(O)cc1O`, the cytotoxicity call is “inactive”.

As for `CC(CCc1ccccc1)NC(C)C(O)c1ccc(O)cc1.Cl` (stereo not drawn), the cytotoxicity call is “inactive”.

As to `C=CCC1(O)CCC2C3CCC4=CCCCC4C3CCC21C` (stereo not drawn), the cytotoxicity call is “inactive”.

Regarding `CCCCC[C@H]1C(=O)O[C@H](C)[C@H](NC(=O)c2cccc(NC=O)c2O)C(=O)O[C@@H](C)[C@@H]1OC(=O)CC(C)C`, the cytotoxicity call was “active”.

On to `O=[N+]([O-])c1c(NCCO)ccc2nonc12`, for which the cytotoxicity call was “inactive”.

As for `Clc1cc2c(cc1Cl)Oc1cc(Cl)c(Cl)cc1O2`, the cytotoxicity call was “inactive”.

Take `Cc1nccc2c1[nH]c1cc(O)ccc12` [listing 1 of 2 here]: the cytotoxicity call was “active”.

Take `Cl.N=C(N)NN`: the cytotoxicity call is “inactive”.

As to `Cn1cc(C(=O)Nc2nn[nH]n2)c2ccccc21`, the cytotoxicity call is “inactive”.

With `CN[C@@H]1[C@@H](O)[C@@H](O[C@@H]2[C@@H](O)[C@H](O[C@H]3O[C@H](CN)CC[C@H]3N)[C@@H](N)C[C@H]2N)OC[C@]1(C)O.CN[C@@H]1[C@@H](O)[C@@H](O[C@@H]2[C@@H](O)[C@H](O[C@H]3O[C@H]([C@@H](C)N)CC[C@H]3N)[C@@H](N)C[C@H]2N)OC[C@]1(C)O.CN[C@@H]1[C@@H](O)[C@@H](O[C@@H]2[C@@H](O)[C@H](O[C@H]3O[C@H]([C@@H](C)NC)CC[C@H]3N)[C@@H](N)C[C@H]2N)OC[C@]1(C)O`, the cytotoxicity call is “inactive”.

As for `CC(=O)N1CCCC[C@]12CCNC2`, the cytotoxicity call is “inactive”.

On to `CC(=O)OC1CC2(C)C(c3ccoc3)CC3OC32C2(C)C(=O)C(O)=C3C(C)(C)C(=O)C=CC3(C)C12` (stereo not drawn), for which the cytotoxicity call was “active”.

Consider `Cc1o[nH]c(=O)c1C[C@@H](N)C(=O)O`, for which the cytotoxicity call was “inactive”.

For `CC(C)Oc1ncccc1CN`, the cytotoxicity call is “inactive”.

Turning to `C#CC1(O)C=CC2C3CCC4=CC(=O)CCC4C3CCC21CC` (stereo not drawn), the cytotoxicity call is “inactive”.

In the case of `NC1Cc2ccccc2C1`, the cytotoxicity call is “inactive”.

With `CN1[C@@H]2CC[C@@H]1C[C@H](O)C2` (stereo partly drawn), the cytotoxicity call was “inactive”.

Consider `Cc1cccc(CC2(N)CC2)c1`, for which the cytotoxicity call is “inactive”.

As to `NC[C@@H](CS(=O)(=O)O)c1ccc(Cl)cc1`, the cytotoxicity call was “inactive”.

Consider `C[C@@H]1CN([C@@H](C)CO)C(=O)c2cc(NC(=O)Nc3ccccc3)ccc2O[C@@H](C)CCCCO[C@H]1CN(C)C(=O)Oc1ccccc1`, for which the cytotoxicity call is “inactive”.

Take `CN[C@@H]1[C@@H]2[C@H]3CCN2C[C@H]1O3`: the cytotoxicity call was “inactive”.

Take `CCC(C(N)=O)N1CCCC1=O` (stereo not drawn): the cytotoxicity call was “inactive”.

As to `COc1cc2c(cc1OC)C(C)NCC2` (stereo not drawn), the cytotoxicity call is “inactive”.

`COc1cccc(-c2ccc3c(CCN)c[nH]c3c2)c1`: the cytotoxicity call is “active”.

For the molecule `COC(=O)[C@H]1CNCCN1c1ccccc1`, the cytotoxicity call was “inactive”.

Take `C#CC(C)(O)CC` (stereo not drawn): the cytotoxicity call was “inactive”.

Take `C[C@H]1CN([C@@H](C)CO)C(=O)CCCn2cc(nn2)CO[C@@H]1CN(C)C(=O)Oc1ccc2ccccc2c1`: the cytotoxicity call is “inactive”.

As to `CNCC(=O)c1ccc(O)c(O)c1.Cl`, the cytotoxicity call was “inactive”.

As for `C=CCc1ccc2c(c1)OCO2`, the cytotoxicity call was “active”.
